Our source for the inhibition values is ChEMBL document CHEMBL3433997, “St. Jude Leishmania screening dataset” (2016).

Values joined by “and” are separate entries in the source; they are usually repeats but may differ in a detail not shown here. Equal values may be shown once.

Solute carrier family 2, facilitated glucose transporter member 1 (Homo sapiens), sequence (P11166 whole entry): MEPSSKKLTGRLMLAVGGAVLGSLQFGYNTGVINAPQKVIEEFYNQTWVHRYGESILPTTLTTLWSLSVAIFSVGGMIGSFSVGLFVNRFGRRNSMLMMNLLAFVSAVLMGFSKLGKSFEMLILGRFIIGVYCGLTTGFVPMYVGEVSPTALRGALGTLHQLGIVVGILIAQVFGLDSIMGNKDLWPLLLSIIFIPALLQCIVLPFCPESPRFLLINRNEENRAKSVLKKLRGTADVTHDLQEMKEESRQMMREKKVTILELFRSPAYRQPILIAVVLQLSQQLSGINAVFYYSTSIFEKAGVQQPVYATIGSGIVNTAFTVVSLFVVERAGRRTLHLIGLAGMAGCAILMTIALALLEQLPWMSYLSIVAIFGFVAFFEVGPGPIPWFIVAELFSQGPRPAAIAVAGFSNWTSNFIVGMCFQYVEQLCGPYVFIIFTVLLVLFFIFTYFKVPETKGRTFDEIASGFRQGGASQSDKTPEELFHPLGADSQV

The assay has as its target Solute carrier family 2, facilitated glucose transporter member 1 (Homo sapiens) (UniProt P11166). The assay can be described thus: ST_JUDE_LEISH: Cytotoxicity at 2uM final concentration against transgenic Leishmania Mexicana promastigotes LmGLUT1 that are glucose transport deficient and complemented with the human glucose transporter GLUT1. Activity is measured by DNA content using SYBR green in vitro. It counts as functional.
In general, inhibition refers to the relative decrease from the control value, in per cent. For `O=C1COC(c2ccccc2)(c2ccccc2)CN1CC1CCN(Cc2ccc(O)cc2Cl)C1` (stereo not given), the inhibition was determined as 3.1%. With `c1cncc(NCc2ccc(-c3cc4ccncc4cc3OC3CCNCC3)s2)c1`, the inhibition is 4.74%. For `CC(=O)Nc1ncc(C(=O)Nc2cccc(-c3cccc(-c4nc5cc(C(F)(F)F)ccc5[nH]4)c3)c2)s1`, the inhibition is -1.12%. Then `N#CCCN1CCN(Cc2cccc(-c3ccc(-c4nc5cc(F)ccc5[nH]4)cc3)c2)CC1`, with 4.34%; and `CCCN(CCC)C(=O)c1cc(C(=O)N[C@@H](Cc2ccccc2)[C@H](O)CNCc2cccc(C(F)(F)F)c2)cc(N2CCCCS2(=O)=O)c1`, with -1.33%; and `CCn1c(CN2CCN(Cc3ccccc3)CC2)nc2cc(NC(=O)c3cccs3)ccc21`, with 1.2%.

Take `Cc1cc(CN2CCC(N3CC(c4ccccc4)(c4ccccc4)OCC3=O)C2)ccc1O` (stereo not given): the inhibition was determined as 0.59%. The value for `CN(Cc1cnc2nc(N)nc(N)c2n1)c1ccc(C(=O)N[C@@H](CCC(=O)O)C(=O)O)cc1` was 3.29% and 4.83% and 0.58%; that for `Fc1ccc2[nH]c(-c3cccc(-c4cccc(CNCc5ccccc5)c4)c3)nc2c1` was 0.07%; that for `CCCCCCCCCn1c(NCc2cc(Cl)ccc2O)nc2ccccc21` was 2.6%.

In the case of `CC1CN(Cc2cccc(F)c2)CCN1c1ccc(NC(=O)c2ccc(F)cc2)cc1` (stereo not given), the inhibition is 2.15%. On to `Fc1ccccc1C=NNc1ccnc2cc(Cl)ccc12`, for which the inhibition is 5.84%. Then `O=C(O)c1ccc2nc(-c3ccccn3)c(-c3ccccn3)nc2c1`, with -0.91%; and `Cn1ncc2c3c(CCN4CCC(NCc5ccc6c(c5)NC(=O)CO6)CC4)c(Cl)cnc3ccc21`, with 1.41%. With `COc1ccc2nccc(N(C)CC3(O)CCN(CCc4ccc5c(c4)OCCO5)CC3)c2n1`, the inhibition came to 0.49%.
